D2 ag-1: D2 dopamine receptor (human) agonism; HEK293 T-REx D2 cells, calcium flux agonist mode; activation, % at 2 µM; actives 0.53% (n = 340,000); AID 485358;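 active means activation over 3 SD above normal in the single-dose calcium agonist read, cut at about 30% in these data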; further: 0% is about no effect
Target sequence (P14416 whole entry, looked up): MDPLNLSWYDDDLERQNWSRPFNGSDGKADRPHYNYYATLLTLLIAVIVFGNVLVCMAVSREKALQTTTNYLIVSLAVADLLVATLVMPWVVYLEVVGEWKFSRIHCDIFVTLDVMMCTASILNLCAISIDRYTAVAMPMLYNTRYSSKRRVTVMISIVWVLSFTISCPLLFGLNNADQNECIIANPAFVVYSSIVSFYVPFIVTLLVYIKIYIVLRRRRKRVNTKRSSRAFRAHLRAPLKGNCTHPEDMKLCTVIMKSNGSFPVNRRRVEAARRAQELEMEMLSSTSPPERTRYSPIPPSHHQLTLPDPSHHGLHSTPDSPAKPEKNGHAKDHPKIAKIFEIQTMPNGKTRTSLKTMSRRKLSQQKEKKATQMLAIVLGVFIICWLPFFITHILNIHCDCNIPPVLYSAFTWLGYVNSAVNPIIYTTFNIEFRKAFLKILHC
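HEK293 Trex D2 cells, tetracycline-induced, o/n 30 C 5% CO2; no-wash Ca dye, RT 30–90 min; 10-cycle baseline, 23 nl cpd added, kinetic Ca read 180 s; agonist hits = positive Ca response.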
D2 ag-2: agonists of human D2 dopamine receptor (beta-arrestin) | P14416 | DiscoveRx PathHunter D2 beta-arrestin, luminescence, 90 min; 100% = 57 uM dopamine signal | activation, % (concentration not given with the values) | actives 0.084% (n = 360,000) | AID 624465; in the data active means activation above about 40%; inconclusive means between about 15% and that limit
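DiscoveRx PathHunter D2 beta-arrestin cells (2,100/well) attached overnight, then compound-stimulated 90 min at 37 C in HBSS/10 mM HEPES/0.1% Tween-20 buffer; beta-galactosidase complementation read by luminescence after 1 h at ambient temperature. Dopamine 57 uM final (EC100) as control.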
D2 PAM-1: human D2 receptor positive allosteric modulation; actives 0.23% (n = 360,000); P14416; DiscoveRx D2 beta-arrestin cells, luminescence, 90 min; 100% = 57 uM dopamine signal; potentiation, % (no concentration beside the values); AID 624464; in the data active means potentiation above about 50%; inconclusive means mostly about 30% to 49%
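D2 cells co-treated with compound plus 50 nM dopamine (EC20) for 90 min at 37 deg C to detect potentiation. Beta-arrestin recruitment was read as enzyme-fragment luminescence after 1 h at ambient temperature. Full response was set by 57 uM dopamine.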
D2 antag: antagonizes the human D2 dopamine receptor | inhibition, % at 10 µM | HEK293 TREx D2 cells, calcium flux, dopamine EC80 | P14416 | actives 2% (n = 340,000); in the data active means inhibition above about 30%; inactive means below that, where a call was filed; further: 0% is about no effect
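HEK293 T-REx D2 cells, tet-induced, calcium dye no-wash. Cpd pintool add, 180 s kinetic, then EC80 DA, 180 s kinetic. Ca flux read.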
D2 PAM-2: D2 dopamine receptor (human) potentiation; HEK293 T-REx D2, calcium flux, EC20 dopamine potentiation; potentiation, % at 10 µM; actives 0.34% (n = 340,000);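 active means potentiation over 3 SD above the plate norm, cut at about 30% in these data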; further: 0% is about no effect
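Calcium flux readout, no-wash dye, 1 read/s. Inducible HEK293 Trex D2 line, overnight 30 C. Compound alone 180 s (agonist flags), then EC20 dopamine, another 180 s to score potentiation.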
D3 arrestin ag: D3 receptor agonism confirmed, beta-arrestin readout; AID 720506; Potency, µM (series often up to 76.9 µM), inactives show at the top dose activation, usual class: activators; actives 4% (n = 2,300); DiscoveRx D3 beta-arrestin cells, luminescence, 90 min; shares compounds with D2 ag-1;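 further: potency means the concentration at half of the fitted maximal effect; 100% = dopamine control response; nearly all actives have a fitted effect of over 70% in size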
D2 ag-3: activates human D2 dopamine receptor in D3 counterscreen; shares compounds with D2 ag-1; DiscoveRx PathHunter D2 beta-arrestin, luminescence, 90 min; response scale: percent relative to full dopamine signal; Potency, µM (titrated, usually from 76.9 µM), for the others: top-dose activation, actives largely listed as activators; actives 5.9% (n = 2,300); AID 720507; further: potency means the concentration at half of the fitted maximal effect; % of control where 0% means no effect; nearly all actives have a fitted effect of over 70% in size
Starred values were filed as active, the others as inactive. This is a sample that favours compounds with a hit; in the whole collection about 2.4% have one here. Unless noted, the call rests on the fitted dose curve; in most records, active means well fitted activation curve with a large enough effect; inconclusive means small, poorly fitted or top-dose-only effect; inactive means flat fitted curve, though single readings scatter.

Oc1cc2c(cc1CN1CCN(c3ccccc3F)CC1)OCO2 was read as D2 ag-1 66.2*, D2 ag-2 14.3, D2 PAM-1 -10.1, D2 antag 76.4*, D2 PAM-2 -28.7, D3 arrestin ag -3.2% and D2 ag-3 27.2%.
`COc1ccc(CCNCc2ccc(SC)cc2)cc1` gave D2 ag-1 -0.1, D2 ag-2 -1.9, D2 PAM-1 -24.0, D2 antag -13.6 and D2 PAM-2 -10.8.
For CCOC(=O)C(O)(c1ccc(NC(=S)NC(=O)c2ccc(Cl)cc2Cl)c(C)c1)C(F)(F)F (stereo unspecified) the results were D2 ag-1 27.4, D2 ag-2 -3.5, D2 PAM-1 -14.3, D2 antag 4.7, D2 PAM-2 18.0, D3 arrestin ag 9.9% and D2 ag-3 -0.7%.
C[C@H]1CC[C@@]2(C)[C@@H](CC[C@@H]3[C@@H]2CC[C@]2(C)[C@@H](O)CC[C@@H]32)C1 was read as D2 ag-1 -1.1, D2 ag-2 -0.6, D2 PAM-1 -9.9, D2 antag 69.1*, D2 PAM-2 -14.5, D3 arrestin ag 4.0% and D2 ag-3 -2.0%.
Screening Cc1ccc(OCC(=O)Nc2ccc(Cl)cc2C(=O)c2ccccc2)c(Br)c1 returned D2 ag-1 0.3 and D2 PAM-2 -1.7.
C#C[C@@]1(O)CCC2C3CCC4=C/C(=N/OCC(=O)NC(C(=O)NC(CC(C)C)C(=O)O)C(C)C)CC[C@]4(C)C3CC[C@@]21C (stereo partly specified) was read as D2 ag-1 0.3, D2 ag-2 1.5, D2 PAM-1 -4.0, D2 antag 3.8 and D2 PAM-2 -6.3.
Screening Cc1cccc(C)c1NC(=O)CN(C)CC(=O)Nc1ccc(C#N)c(Cl)c1 returned D2 ag-1 0.3, D2 ag-2 -2.9, D2 PAM-1 -10.4, D2 antag 6.3 and D2 PAM-2 10.5.
For COc1ccc(-n2nnnc2C(c2cccc3ccccc23)N2CCC3(CC2)C(=O)NCN3c2ccccc2)cc1 (stereo unspecified) the results were D2 ag-2 6.3 and D2 PAM-1 -7.4.
Screening COc1ccccc1N1CCN(Cc2cccc(OC)c2O)CC1 returned D2 ag-1 74.0*, D2 ag-2 8.9, D2 PAM-1 -5.6, D2 antag 81.3*, D2 PAM-2 -28.5, D3 arrestin ag -5.7% and D2 ag-3 19.2%.
`CC(C)CC(C)N` (stereo unspecified) gave D2 ag-1 0.5, D2 ag-2 4.2, D2 PAM-1 -11.6, D2 antag 6.4, D2 PAM-2 -10.6, D3 arrestin ag -4.1% and D2 ag-3 -3.0%.
For CCCN1CC[C@@H]2c3cc(O)ccc3CC[C@@H]21 the results were D2 ag-1 65.6*, D2 ag-2 7.3, D2 PAM-1 -4.9, D2 antag 73.0*, D2 PAM-2 -11.3, D3 arrestin ag inconclusive and D2 ag-3 inconclusive.
CCN(CC)CCCC(C)N=C(c1ccccc1)c1c(O)n(C)c(=O)n(C)c1=O (stereo unspecified) was read as D2 ag-1 38.3*, D2 ag-2 8.9, D2 PAM-1 -13.2, D2 antag 68.9*, D2 PAM-2 -17.0, D3 arrestin ag 26.0% and D2 ag-3 20.9%.
`C=CCN1CCc2cccc3c2[C@H]1Cc1ccc(O)c(O)c1-3` gave D2 ag-1 87.6*, D2 ag-2 219.0*, D2 PAM-1 113.5*, D2 antag 88.8*, D2 PAM-2 -19.7, D3 arrestin ag 0.02µM* and D2 ag-3 0.0447µM*.
C[C@]12CCC3C(CC[C@H]4C[C@@H](O)CC[C@]34C)[C@H]1CC[C@H]2O (stereo partly specified) was read as D2 ag-2 1.9 and D2 PAM-1 -0.2.
Screening Cc1ncc(CN2CCCC(C(=O)c3cccc(Cl)c3)C2)s1 (stereo unspecified) returned D2 ag-1 -0.1, D2 ag-2 -1.8, D2 PAM-1 -17.9, D2 antag 7.4 and D2 PAM-2 -0.4.
For CC(C)[C@@]1(NC(=O)[C@@H]2C[C@@H]3c4cccc5[nH]cc(c45)C[C@H]3N(C)C2)O[C@@]2(O)[C@@H]3CCCN3C(=O)[C@H](Cc3ccccc3)N2C1=O the results were D2 ag-1 90.9*, D2 ag-2 -7.9, D2 PAM-1 -0.4, D2 antag 101.0*, D2 PAM-2 -32.1, D3 arrestin ag 7.2% and D2 ag-3 inconclusive.
`CC1=C[C@@H]2c3cccc4[nH]cc(c34)C[C@H]2N(C)C1` gave D2 ag-2 77.0*, D2 PAM-1 92.0*, D2 PAM-2 -32.3, D3 arrestin ag 0.0891µM* and D2 ag-3 2.82µM*.
For CN1C[C@H](CO)C[C@@H]2c3cccc4[nH]cc(c34)C[C@H]21 the results were D2 ag-1 84.0*, D2 ag-2 inconclusive, D2 PAM-1 53.3*, D2 antag 95.8*, D2 PAM-2 -33.1, D3 arrestin ag inconclusive and D2 ag-3 inconclusive.
For COC(=O)C1=C(c2c(C)noc2C)C[C@@H]2CC[C@H]1N2C(=O)NCCO the results were D2 ag-1 -0.6, D2 ag-2 -1.3, D2 PAM-1 -5.3, D2 antag -0.3 and D2 PAM-2 -1.8.
For COC(=O)C1=C(c2ccc(F)cc2OCc2ccccc2)C[C@@H]2CC[C@H]1N2C(=O)NCc1ccccc1Cl the results were D2 ag-1 -0.3, D2 ag-2 1.0, D2 PAM-1 -21.2, D2 antag -21.6, D2 PAM-2 16.9, D3 arrestin ag -1.4% and D2 ag-3 -1.6%.
CCC1(Cc2ccccc2)C(=O)NC(=S)N(C)C1=O (stereo unspecified) was read as D2 ag-2 1.0 and D2 PAM-1 -11.6.
O=[N+]([O-])c1cccc(O)c1 was read as D2 ag-1 0.0, D2 ag-2 -3.0, D2 PAM-1 -4.1, D2 antag 36.1*, D2 PAM-2 11.1, D3 arrestin ag -3.7% and D2 ag-3 0.1%.
`CCN(CC)S(=O)(=O)c1cc(NC(=O)C(C)N2CC=C(c3ccccc3)CC2)ccc1C` (stereo unspecified) gave D2 ag-1 44.3*, D2 ag-2 inconclusive, D2 PAM-1 -15.4, D2 antag 13.9, D2 PAM-2 -25.8, D3 arrestin ag 20.4% and D2 ag-3 inconclusive.
CN1CCCC(C(=O)c2ccccc2)C1 (stereo unspecified) was read as D2 ag-1 42.5*, D2 ag-2 -0.4, D2 PAM-1 -3.1, D2 antag 30.2*, D2 PAM-2 -13.7, D3 arrestin ag 14.6% and D2 ag-3 11.1%.
CCCCC1C(=O)NC(=S)N(C)C1=O (stereo unspecified) was read as D2 ag-2 -0.3 and D2 PAM-1 -9.7.

Screens deposited in PubChem BioAssay by National Center for Advancing Translational Sciences (NCATS).
